Bioassay records as filed in PubChem.
The list is not random: actives were taken first. Their share in the collection is about 4.2%.
ssDAF12 agonist – S. stercoralis DAF-12 activation, primary screen. actives 1% (n = 370,000). activation, % at 6.8 µM. HEK293 ssDAF-12/GRIP1 lit1-tk-luc reporter, luminescence; % of 3 µM dafachronic acid response. AID 652126;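 active = activation above the mean over all tested compounds plus 3 SD, cut at about 0.9% in these data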;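 note: 0% = DMSO-only wells and 100% = 3 µM delta7-dafachronic acid wells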
hcDAF-12 act – activates DAF-12 receptor from parasite H. contortus; HEK293 hcDAF-12 lit1-tk-luc reporter, luminescence; 0% DMSO, 100% Δ7-dafachronic acid; activation, % at 6.8 µM; actives 1.4% (n = 370,000); AID 652067;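 active = activation above the mean of all tested compounds plus 3 SD, cut at about 5.5% in these data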;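 note: 100% = response to 3 µM Δ7-dafachronic acid high control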
esBAF inh – blocks esBAF chromatin remodeling in mouse ES cells | reporter increase, % at 12.5 µM | actives 2% (n = 350,000) | Bmi1-luciferase knock-in reporter, 24 h; 100% = twice the neutral-well signal; in the data active = activation above about 40%; inconclusive = no clear call, values can overlap the other calls;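 note: 0% = median of the plate's neutral control wells and 100% = double that signal; a rise in the Bmi1 reporter signal indicates esBAF inhibition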
DAX1 StAR inh – inhibitors of DAX1 repression of SF-1 activated StAR promoter | inhibition, % at 6.8 µM | HEK293T StAR-luciferase reporter, SF-1/DAX-1 repression relief | actives 1.1% (n = 370,000);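 active = inhibition above the mean over all tested compounds plus 3 SD, cut at about 3.6% in these data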;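 note: 0% = DAX-1 cells with DMSO and 100% = cells lacking DAX-1 with DMSO; higher inhibition means more luminescence from relief of DAX-1 repression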
Wnt act – activators of Wnt/beta-catenin signaling. Wnt/beta-catenin reporter cell assay, activator, plate reader. activation, % at 9.35 µM. actives 1.2% (n = 300,000); in the data active = activation above about 30%, passing the limit was not always enough; inconclusive = no clear call, values can overlap the other calls;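 note: 0% = neutral control wells and 100% = positive control wells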
hgDAF-12 ag – activates the H. glycines DAF-12 receptor ligand-binding domain. HEK293 GAL4-hgDAF12 UAS-luciferase reporter, agonist luminescence; normalized to butyrate control. activation, % at 6.8 µM. actives 1.8% (n = 370,000). AID 687014;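 active = activation above a cutoff set at the mean of all screened compounds plus 3 SD, cut at about 10% in these data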;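 note: 0% = DMSO wells and 100% = sodium butyrate wells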
LXR ag – LXR-beta agonism as hcDAF-12 counter-screen; 3,400 tested, under 10 active; HEK293 Gal4-LXR tk-luc reporter, luminescence, 24 h; normalized: DMSO 0%, positive control 100%; AID 743027; shares compounds with hcDAF-12 act; activation, % at 6.8 µM;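 active = mean percent activation of the reporter above a cutoff set as the average over tested compounds plus their standard deviation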
Target sequence (P55055 whole entry, looked up, the tested form may be a part): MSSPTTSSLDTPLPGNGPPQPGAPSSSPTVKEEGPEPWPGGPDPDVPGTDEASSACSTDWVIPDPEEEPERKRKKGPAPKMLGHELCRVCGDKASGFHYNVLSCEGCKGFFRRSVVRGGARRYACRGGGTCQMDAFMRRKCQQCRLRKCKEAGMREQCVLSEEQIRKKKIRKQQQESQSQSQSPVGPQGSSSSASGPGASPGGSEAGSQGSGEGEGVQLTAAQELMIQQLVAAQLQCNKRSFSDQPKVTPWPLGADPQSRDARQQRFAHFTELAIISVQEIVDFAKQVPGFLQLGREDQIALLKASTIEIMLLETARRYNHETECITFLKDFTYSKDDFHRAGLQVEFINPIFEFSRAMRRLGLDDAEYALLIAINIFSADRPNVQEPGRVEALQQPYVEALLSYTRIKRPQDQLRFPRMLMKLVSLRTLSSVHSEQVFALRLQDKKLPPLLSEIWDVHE
hcDAF12 conf – hcDAF-12 agonism, confirmation assay | shares compounds with hcDAF-12 act | activation, % at 6.8 µM | HEK293 hcDAF-12 lit1-tk-luc reporter, luminescence; % of Δ7-dafachronic acid response | actives 61% (n = 3,400);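 active = mean activation across triplicate tests above the threshold derived from the earlier primary screen, cut at about 5.5% in these data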;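 note: 0% = DMSO only wells and 100% = 3 µM Δ7-dafachronic acid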
The depositor's hits bear a star; ? = inconclusive; . = no result given.

SMILES	ssDAF12 agonist	hcDAF-12 act	esBAF inh	DAX1 StAR inh	Wnt act	hgDAF-12 ag	LXR ag	hcDAF12 conf
Cc1ccc2nc(-c3ccc(NC(=O)COC(=O)c4ccc([N+](=O)[O-])o4)cc3)sc2c1	1.3*	7.4*	.	4.0*	10.4	22.9*	1.7	8.8*
Cc1noc(C)c1NC(=O)Nc1cccc2c1O[C@@H](CN(C)C(=O)NC1CCCCC1)[C@@H](C)CN([C@H](C)CO)C2=O	.	.	-3.3	.	.	.	.	.
O=C(C[C@@H]1CC[C@H]2[C@@H](COC[C@H](O)CN2CC2CCOCC2)O1)NCC1CC1	.	.	0.3	.	.	.	.	.
O=C(C[C@H]1C[C@@H]2c3cc(NC(=O)Nc4ccccc4)ccc3O[C@@H]2[C@H](CO)O1)NCC1CC1	.	.	2.9	.	.	.	.	.
CCOC(=O)c1[nH]c2ccccc2c1NC(=S)Nc1ccccc1C	1.1*	10.1*	31.1	2.9	12.8	6.1	-0.1	6.6*
CO[C@H]1CN(C)C(=O)c2cc(NS(=O)(=O)CC(F)(F)F)ccc2OC[C@@H](C)N(Cc2ccccn2)C[C@H]1C	.	.	2.9	.	.	.	.	.
O=C1Nc2ccccc2/C1=C/c1cnc(-c2ccccc2)[nH]1	1.2*	9.7*	?	0.8	41.3*	5.4	0.8	9.8*
CO[C@H]1CN(C)C(=O)c2ccc(NC(C)=O)cc2OC[C@@H](C)N(CC2CCCCC2)C[C@H]1C	.	.	-1.7	.	.	.	.	.
CCC(=O)N(CC)Cc1cc(=O)[nH]c2ccccc12	0.2	6.8*	-5.8	0.7	15.2	5.1	-0.1	4.2
COc1ccccc1OCC(=O)Nc1ccccc1C(=O)N1CCCCC1	-1.2	0.1	.	0.4	-0.2	-2.4	.	.
C[C@H](CO)N1C[C@H](C)[C@@H](CN(C)Cc2cccc(C(=O)O)c2)Oc2cc(C#CCC3CCCC3)ccc2S1(=O)=O	.	.	7.0	.	.	.	.	.
C/C(CC(=O)Nc1ccc(Cl)c(C(F)(F)F)c1)=N\NC(=O)c1ccccc1O	1.4*	10.4*	.	0.0	-23.8	10.1	-0.2	0.5
Cn1cc(C(=O)N/N=C/C(Br)=C/c2ccccc2)ccc1=O	-0.8	7.6*	.	-0.8	9.3	-1.2	-0.1	2.9
COC(=O)c1cc2c(s1)-c1ccc(OC)cc1CC2	-0.4	7.1*	.	1.0	67.0*	6.1	0.3	4.4
O=S(=O)(c1ccccc1)N1CCCCN2[C@@H](CO)[C@@H](c3ccc(C#Cc4cccnc4)cc3)[C@@H]2C1	.	.	1.5	.	.	.	.	.
Cc1ccc(C)c(NCC(=O)c2ccc(Cl)cc2)c1	0.7	7.1*	-3.2	0.5	-0.8	12.4*	-0.2	0.7
CCNC(=O)C[C@@H]1CC[C@H]2[C@@H](COc3ccc(NC(=O)c4cscn4)cc3C(=O)N2C)O1	.	.	7.5	.	.	.	.	.
Cc1cc(C)nc(SCC(=O)OCC(=O)Nc2nc3ccccc3s2)n1	-0.3	8.5*	.	0.3	.	4.0	0.1	6.5*
Cc1cc(=O)[nH]c(N/N=C/c2c[nH]c3ccccc23)n1	-0.3	7.2*	4.8	0.7	2.1	3.8	0.1	2.5
O=C(CC(Nc1cccc(Cl)c1Cl)C(=O)OCC(=O)c1cccs1)c1ccccc1 (stereo unspecified)	-0.1	7.4*	.	0.2	9.5	3.1	-0.2	2.7
CCS(=O)(=O)N[C@@H]1C=C[C@H](CC(=O)NC2Cc3ccccc3C2)O[C@H]1CO	.	.	1.9	.	.	.	.	.
COc1ccccc1-c1cnc2c(c1)C(=O)N([C@@H](C)CO)C[C@@H](C)[C@@H](CN(C)C(=O)c1ccccc1)O2	.	.	1.5	.	.	.	.	.
Cc1ccc(N/N=C/c2ccc3c(c2)OCCO3)cc1Cl	-0.1	7.8*	.	0.7	.	9.9	2.2	8.3*
CC(C)NC(=O)N(C)C[C@@H]1Oc2c(NC(=O)C3CCCCC3)cccc2C(=O)N([C@@H](C)CO)C[C@H]1C	.	.	7.9	.	.	.	.	.
COC(=O)c1ccc(Nc2ncnc3c2cnn3-c2cccc(C)c2)cc1	-1.1	-0.5	9.6	0.0	-2.5	4.5	.	.
SMILES	ssDAF12 agonist	hcDAF-12 act	esBAF inh	DAX1 StAR inh	Wnt act	hgDAF-12 ag	LXR ag	hcDAF12 conf
c1ccc2[nH]c(-c3cnco3)cc2c1	0.8	6.7*	4.7	-0.5	9.6	0.8	0.0	7.3*
O=C(C[C@H]1C=C[C@@H](NC(=O)CC2CC2)[C@H](CO)O1)NCC(F)(F)F	.	.	-2.6	.	.	.	.	.
CC(C)NC(=O)N(C)C[C@@H]1Oc2ccc(NC(=O)C3CC3)cc2CC(=O)N([C@@H](C)CO)C[C@@H]1C	.	.	1.1	.	.	.	.	.
Cc1ccccc1N1CCN(Cc2c[nH]c3ccccc23)CC1	0.5	6.6*	2.4	-0.5	-0.8	1.2	-0.3	4.4
CC(C)CN1CCN(C(=O)CCc2nnc(Cc3c[nH]c4ccccc34)o2)[C@@H](C)C1=O	0.9	7.0*	16.9	1.1	3.7	2.1	-0.1	3.3
Cc1ccc(-c2cc(-c3ccc(F)cc3)n[nH]2)c(O)c1	4.8*	20.1*	34.7	2.4	15.7	18.1*	1.8	17.9*
Cn1c(Cl)c(C(=O)Nc2ccc(Cl)cc2)c2ccccc21	0.7	6.8*	15.7	-0.1	6.5	8.3	0.3	5.9*
O=C(O)c1ccccc1C(=O)c1ccc2c(c1)CCC2	-1.5	6.9*	-4.5	0.0	2.4	0.4	-0.3	1.0
O=C(CSC1=NS(=O)(=O)c2cc(Cl)ccc2N1)NCc1ccccc1	-0.7	7.0*	-2.1	-0.6	3.2	0.8	-0.5	-1.2
C[C@@H]1CCCCO[C@H](CN(C)C(=O)CCC(F)(F)F)[C@H](C)CN([C@@H](C)CO)C(=O)c2cc(NC(=O)CCCN(C)C)ccc2O1	.	.	-1.4	.	.	.	.	.
Cc1ccccc1-c1nc2cc(Cl)ccc2c(=O)o1	-1.0	2.3	.	-0.1	-2.6	-1.6	.	.
C[C@H]1CN([C@@H](C)CO)C(=O)c2cc(/C=C/c3ccccc3)cnc2O[C@@H]1CN(C)S(=O)(=O)c1ccccc1	.	.	10.9	.	.	.	.	.
Cc1ccc2nc(NC(=O)c3cccs3)sc2c1	1.1*	10.2*	-50.0	2.6	3.7	11.0*	1.5	5.9*
Cc1ccc(S(=O)(=O)Nc2cccc3c2O[C@@H](CN(C)C(=O)Nc2ccc4c(c2)OCO4)[C@@H](C)CN([C@H](C)CO)C3=O)cc1	.	.	17.8	.	.	.	.	.
O=Cc1ccc(-n2cc(C=O)c3ccccc32)cc1	-0.5	-0.2	.	0.1	12.3	-2.1	.	.
